# Measured values taken from PubChem BioAssay (NCI).
# This is part of a sample that, as a whole, favours compounds with a hit. Of some 83,000 tested, about 20% had one in any assay.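 48-hour exposure, single concentration, 96-well plates; percent growth endpoint where 0 means no net growth. Active: below 10.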 Values without a mark were called inactive. Calls of active or inactive are those of the source.
# Key:
# Experiment in all cases: NCI-60 one-dose screen, 48 h (100 = growth as untreated, 0 = no growth, -100 = all killed)
# Conditions in all cases: 10 µM unless noted
# [1] = tested on: SK-MEL-2 melanoma
# [2] = tested on: EKVX NSCLC
# [3] = tested on: SN12C renal
# [4] = tested on: UO-31 renal
# [5] = tested on: TK-10 renal
# [6] = tested on: ACHN renal
# [7] = tested on: CAKI-1 renal
# [8] = tested on: A498 renal
# [9] = tested on: CCRF-CEM leukemia
# [10] = tested on: MOLT-4 leukemia
# [11] = tested on: RPMI-8226 leukemia
# [12] = tested on: OVCAR-8 ovarian
# [13] = tested on: OVCAR-5 ovarian
# [14] = tested on: OVCAR-4 ovarian
# [15] = tested on: SK-OV-3 ovarian
# [16] = tested on: IGROV1 ovarian
# [17] = tested on: OVCAR-3 ovarian
# [18] = tested on: HS 578T breast
# [19] = tested on: NCI/ADR-RES ovarian
SMILES,growth [1],growth [2],growth [3],growth [4],growth [5],growth [6],growth [7],growth [8],growth [9],growth [10],growth [11],growth [12],growth [13],growth [14],growth [15],growth [16],growth [17],growth [18],growth [19]
N#Cc1nc(C#N)c(Sc2ccccc2)c(Sc2ccccc2)c1Sc1ccccc1,-64.1% (active),8.11% (active),0.446% (active),-72.1% (active),-36.8% (active),-78% (active),17.7%,-14.1% (active),-7.95% (active),-19.2% (active),0.263% (active),3.62% (active),-71.3% (active),-11.9% (active),-10.3% (active),-67.9% (active),-87.7% (active),55.2%,20.3%
O=C(/C=C/c1c(Cl)nc2sccn12)c1ccc(F)c(F)c1,74.7%,74%,76.5%,64%,91.6%,81.1%,81.2%,73.6%,71.7%,66.7%,55.6%,92.7%,76.2%,79.4%,71.3%,87.5%,81.7%,73.3%,85.6%
Cc1ccc(/C=C/c2c(C(=O)/C=C/c3ccc(Cl)cc3)c(C)nc3ccccc23)cc1,8.94% (active),17.6%,-49.2% (active),-74.7% (active),26.5%,-64.6% (active),-4.17% (active),-16.1% (active),4.53% (active),0.928% (active),-31.7% (active),13%,-33.4% (active),6.64% (active),55.1%,1.39% (active),-46.2% (active),-5.28% (active),-21.6% (active)
S=C(c1ccc2c(c1)OCO2)N1CCN(c2ccccc2Cl)CC1,97.3%,124%,110%,79.4%,105%,99%,83.8%,97%,96.1%,95.8%,85.9%,102%,97.6%,98.7%,102%,101%,112%,107%,99.7%
CCC1(C2CCCC2)NC(=O)NC1=O (centres undefined),102%,105%,99%,87.4%,113%,93.8%,100%,100%,87.8%,110%,91.3%,109%,80.5%,113%,112%,97.5%,111%,98.9%,109%
CCCCCCN(CCCCCC)c1ccc(/C=C2/SC(=O)N(c3nc(N4CCCC4)nc(N4CCCC4)n3)C2=O)c(C)c1,53.9%,87.2%,59.9%,52.9%,85.8%,68.5%,82.5%,60.9%,54.1%,38.1%,42%,66.1%,104%,51.9%,91.3%,77.3%,63.2%,78.4%,71.3%
O=C1CCC2=C3C4CCCCC4C(=O)C4CCCC(OC2C1)C34 (centres undefined),3.05% (active),97.2%,14.1%,-43.5% (active),64.3%,-23.3% (active),-27.2% (active),104%,15.6%,7.03% (active),-4.93% (active),6.21% (active),108%,22.1%,78.4%,-2.77% (active),-28.8% (active),26.5%,3.01% (active)
Cc1ccc(-c2cc(-c3cccnc3)[nH]c(=O)c2C#N)cc1,120%,101%,104%,84.1%,116%,103%,87%,82.4%,101%,115%,101%,103%,107%,103%,114%,106%,106%,102%,105%
O=C(Nc1ccc(Cl)cc1)Nc1ccc(Cl)c(C(F)(F)F)c1,3.63% (active),-3.9% (active),6.93% (active),18.5%,18.1%,0.165% (active),8.5% (active),-7.36% (active),-27.6% (active),-9.08% (active),-32.9% (active),19.9%,1.37% (active),30.6%,-27.1% (active),29.8%,4.12% (active),19.7%,-37.1% (active)
Cc1nc2ccccc2c(/C=C/c2ccc(Cl)cc2)c1C(=O)/C=C/c1ccc(F)cc1,3.88% (active),29.9%,-10.2% (active),-79.4% (active),43.3%,3.87% (active),-10.1% (active),-4.11% (active),6.9% (active),4% (active),-25.1% (active),12.8%,-19.7% (active),25.8%,61.9%,-5.53% (active),-19.2% (active),8.46% (active),-0.868% (active)
C=CCSc1nc2ccccc2cc1/C=N/O,84.4%,76.6%,89.5%,58.9%,108%,87.6%,75.1%,98%,95.5%,86.7%,86.7%,89.6%,78.6%,107%,68.2%,74.1%,92.1%,72.2%,97.2%
Cc1c(C(=O)NC(Cc2ccccc2)C(O)C(=O)NCc2ccc(F)cc2)[nH]c2ccccc2c1=O (centres undefined),108%,104%,107%,94%,102%,107%,102%,107%,109%,93.6%,105%,103%,91%,107%,104%,103%,114%,99%,107%
N#C/C(=C\c1ccc(-c2ccccc2F)o1)c1nc(-c2ccco2)cs1,96.5%,67%,96.7%,68.8%,65.2%,90.4%,56.8%,66.9%,95%,91.9%,80.3%,94.2%,78.2%,19.6%,92.6%,59.9%,89.6%,98.5%,106%
COc1ccccc1N1C(=O)/C(=C/C2=Cc3ccccc3OC2)SC1=S,110%,95.3%,97.4%,88.3%,84.3%,96.9%,85.2%,40.7%,90.5%,94.6%,91.4%,102%,99.2%,83.2%,95.2%,97.2%,101%,94.6%,109%
COc1cc(N2C(=O)c3nccnc3C2=O)cc(OC)c1OC,95.5%,104%,94.1%,87.5%,100%,112%,97.3%,87.2%,100%,94.5%,97.6%,104%,109%,105%,103%,98.2%,120%,104%,104%
Nc1ccc2c(c1)c(N)nn2C(=O)Nc1ccc(Cc2ccccc2)cc1,73.7%,82.3%,61.1%,39.3%,88.3%,48.9%,38.9%,103%,55.5%,27.8%,28.2%,83.5%,67.2%,56.2%,107%,83.4%,70.1%,101%,78%
